NALP3 yeast inh: blocks the NALP3 inflammasome reconstituted in yeast; Yeast reconstituted NLRP3/ASC/caspase-1, beta-gal luminescence, 24 h; inhibition, % at 10 µM; actives 0.39% (n = 330,000); AID 2825;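 active means inhibition of 50% or more; inactive means inhibition below 50%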;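 further: plate controls were induced DMSO wells for no effect and uninduced yeast grown without galactose for full effect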
PfHsp90 yeast 2: growth inhibition of yeast expressing Plasmodium Hsp90. S. cerevisiae expressing PfHsp90, BacTiter-Glo ATP, 48 h; yeast lacking PDR1 and PDR3 efflux regulators. inhibition, % at 9.4 µM. actives 0.32% (n = 310,000). AID 504621;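 active means every replicate shows inhibition above about 80%, whatever the replicate mean, limit read from the data; inconclusive means mean inhibition reaches the set limit but some replicate falls short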;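 further: 0% = DMSO neutral controls and 100% = 20 µM radicicol positive controls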
tim23-1 inh: growth inhibitors of tim23-1 mutant yeast | S. cerevisiae tim23-1 growth, BacTiter-Glo luminescence, 24 h | inhibition, % at 20 µM | actives 1.3% (n = 330,000);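 active means growth inhibition of the mutant yeast at or above 50%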;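 further: temperature-sensitive mutant grown at 25 °C; plate controls were DMSO-treated mutant yeast for no effect and medium wells lacking yeast for full effect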
SKKanGAS inh: SKKanGAS growth inhibition; inhibition, % at 7.5 µM; actives 1.3% (n = 300,000); S. pyogenes SKKanGAS, kanamycin growth, BacTiter-Glo, 6 h;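 active means mean replicate score, as percent of positive control median, at least 50; inconclusive means mean below 50 but one replicate at or above 50; inactive means mean and every replicate below 50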;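 further: strain carries kanamycin resistance gene driven by streptokinase promoter and grows in 40 µg/ml kanamycin; loss of luminescence reflects streptokinase promoter inhibition or plain growth inhibition; 0% = median of DMSO wells and 100% = positive control at its reference dose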
TIM10 inh: growth inhibitors of TIM10 yeast strain. inhibition, % at 10 µM. S. cerevisiae TIM10 strain growth, BacTiter-Glo luminescence, 24 h. actives 1.4% (n = 330,000);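 active means inhibition of 40% or more at the single tested concentration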;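 further: wild-type TIM10 isogenic control strain grown at permissive 25 °C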
tim10-1 inh: tim10-1 yeast growth inhibition; S. cerevisiae tim10-1 ts strain growth, BacTiter-Glo, 24 h; inhibition, % at 20 µM; actives 2.2% (n = 330,000); AID 463190;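 active means inhibition of at least 40%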;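 further: mutant grown at 25 °C; 0% = DMSO wells with yeast and 100% = wells holding no yeast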
tim10-1 confirm: tim10-1 yeast growth inhibition, confirmed. S. cerevisiae tim10-1 ts strain growth, BacTiter-Glo, 24 h. actives 56% (n = 7,400). shares compounds with tim10-1 inh. inhibition, % at 20 µM;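 active means inhibition of yeast growth at or above a set limit in either of two repeat tests at 20 µM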;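 further: tim10-1 mutant grown at permissive 25 °C to find synthetic lethal compounds; 0% = DMSO yeast wells and 100% = medium wells without yeast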
The depositor's hits bear a star. An excerpt weighted towards active compounds, which were near 4.6% of everything screened.

What do the screens show for `COc1ccc(-c2cc(=O)oc3c(C)c(OC(C)C(=O)Nc4ccc(CN5CCOCC5)cc4)ccc23)cc1` (configuration not stated)?
NALP3 yeast inh: 11; PfHsp90 yeast 2: -28; tim23-1 inh: 42; SKKanGAS inh: -7; TIM10 inh: 10; tim10-1 inh: 43*; tim10-1 confirm: -38

Results for Cc1c(NC(=O)/C(C#N)=C/c2ccc(-c3ccc(Cl)c(Cl)c3)o2)c(=O)n(-c2ccccc2)n1C ?
NALP3 yeast inh: 21; PfHsp90 yeast 2: -3; tim23-1 inh: 29; SKKanGAS inh: 1; TIM10 inh: 33; tim10-1 inh: 43*; tim10-1 confirm: 28*

How did COc1ccc(NC(=S)N2CCC(c3ccccc3)C2)cc1 (configuration not stated) do in these assays?
NALP3 yeast inh: 3; PfHsp90 yeast 2: 8; tim23-1 inh: 28; SKKanGAS inh: 1; TIM10 inh: 8; tim10-1 inh: 36

Results for N#Cc1c(Nc2ccccc2)sc(C(=O)c2ccccc2)c1N ?
NALP3 yeast inh: 28; PfHsp90 yeast 2: 1; tim23-1 inh: 18; SKKanGAS inh: 3; TIM10 inh: 26; tim10-1 inh: 11

Results for O=[N+]([O-])c1ccccc1/C=C/C=N/n1c(-c2ccccc2)n[nH]c1=S ?
NALP3 yeast inh: 17; PfHsp90 yeast 2: 28; tim23-1 inh: 29; SKKanGAS inh: 4; TIM10 inh: 36; tim10-1 inh: 42*; tim10-1 confirm: 36*

What do the screens show for `COc1ccc(C(=O)N2CCN(c3ccc(N4CCOCC4)nn3)CC2)cc1OC`?
NALP3 yeast inh: -5; PfHsp90 yeast 2: 1; tim23-1 inh: -34; SKKanGAS inh: -5; TIM10 inh: -12; tim10-1 inh: -29

Results for COC(=O)c1ccc(COC(=O)C(CCSC)NC(=O)COc2ccccc2)cc1 (configuration not stated) ?
NALP3 yeast inh: 5; PfHsp90 yeast 2: 8; tim23-1 inh: 29; SKKanGAS inh: -3; TIM10 inh: 8; tim10-1 inh: 15

What do the screens show for `COc1ccc(-n2ccnc2CN2CCCC(CO)(Cc3cccc(OC)c3)C2)cc1` (configuration not stated)?
NALP3 yeast inh: 14; PfHsp90 yeast 2: 8; tim23-1 inh: 18; SKKanGAS inh: 17; TIM10 inh: 20; tim10-1 inh: 41*; tim10-1 confirm: 22

What do the screens show for `COc1ccccc1-c1ccc(/C=C2\C=CC(=O)O2)o1`?
NALP3 yeast inh: 17; PfHsp90 yeast 2: -11; tim23-1 inh: 23; SKKanGAS inh: 6; TIM10 inh: 27; tim10-1 inh: 48*; tim10-1 confirm: 36*

How did CC(Sc1nnc(NC2CCCCC2)s1)C(=O)Nc1ccc2c(c1)C(=O)c1ccccc1C2=O (configuration not stated) do in these assays?
NALP3 yeast inh: 24; PfHsp90 yeast 2: -8; tim23-1 inh: 23; SKKanGAS inh: 28; TIM10 inh: 17; tim10-1 inh: 42*; tim10-1 confirm: 19

Results for CCOC(=O)c1cnc(-n2nc(C)cc2C)nc1NC ?
NALP3 yeast inh: 21; tim23-1 inh: 20; SKKanGAS inh: inconclusive; TIM10 inh: -33; tim10-1 inh: 14

How did Cc1noc(/C=C/c2ccccc2F)c1S(=O)(=O)N1CCC(C(=O)N2CCN(C)CC2)CC1 do in these assays?
NALP3 yeast inh: 16; PfHsp90 yeast 2: -13; tim23-1 inh: 34; SKKanGAS inh: -4; TIM10 inh: 8; tim10-1 inh: 40*; tim10-1 confirm: 16

How did O=C(OC1CCN(c2ccc([N+](=O)[O-])cc2)CC1)c1ccccc1 do in these assays?
NALP3 yeast inh: -10; PfHsp90 yeast 2: 4; tim23-1 inh: 10; SKKanGAS inh: -9; TIM10 inh: 20; tim10-1 inh: 7

Results for Cc1ccc(-c2cc(-c3ccc(C)o3)nc(N)c2C#N)cc1 ?
NALP3 yeast inh: 10; PfHsp90 yeast 2: 10; tim23-1 inh: 23; SKKanGAS inh: 6; TIM10 inh: 7; tim10-1 inh: 21

Results for N#Cc1ccc(Oc2cnccn2)cc1 ?
NALP3 yeast inh: 9; PfHsp90 yeast 2: 29; tim23-1 inh: -11; SKKanGAS inh: -3; TIM10 inh: -6; tim10-1 inh: 3

Results for O=C(NC(=S)Nc1ccccc1N1CCCC1)c1ccco1 ?
NALP3 yeast inh: -49; PfHsp90 yeast 2: -15; tim23-1 inh: 41; SKKanGAS inh: -1; TIM10 inh: 35; tim10-1 inh: 35

What do the screens show for `CC1(C)Cc2c(sc3nc(C4CC4)n(N)c(=O)c23)CO1`?
NALP3 yeast inh: 10; PfHsp90 yeast 2: -3; tim23-1 inh: -2; SKKanGAS inh: 1; TIM10 inh: 5; tim10-1 inh: 1

Results for CN(C(=O)CNC(=O)c1ccc(Br)o1)C1CCCCC1 ?
NALP3 yeast inh: 11; PfHsp90 yeast 2: -4; tim23-1 inh: 14; SKKanGAS inh: -3; TIM10 inh: 4; tim10-1 inh: 12

What do the screens show for `O=C1CN(C(=O)c2c(F)cccc2F)C(c2ccccc2)c2cc(Br)ccc2N1` (configuration not stated)?
NALP3 yeast inh: 12; PfHsp90 yeast 2: -6; tim23-1 inh: 25; SKKanGAS inh: 10; TIM10 inh: 22; tim10-1 inh: 20

Results for COC(=O)c1c(NC(=O)CN2CCC3(O)CCCCC3C2c2ccccc2OC)sc(C)c1C (configuration not stated) ?
NALP3 yeast inh: -17; PfHsp90 yeast 2: 12; tim23-1 inh: 31; SKKanGAS inh: -2; TIM10 inh: 34; tim10-1 inh: 40*; tim10-1 confirm: 28

What do the screens show for `COc1ccc(CSCC(=O)Nc2ccc(S(=O)(=O)N3CCCCCC3)cc2)cc1`?
NALP3 yeast inh: 15; PfHsp90 yeast 2: 20; tim23-1 inh: 39; SKKanGAS inh: -7; TIM10 inh: 24; tim10-1 inh: 42*; tim10-1 confirm: 29

How did O=C(O)CCN1C(=O)S/C(=C\c2cccnc2)C1=O do in these assays?
NALP3 yeast inh: 2; PfHsp90 yeast 2: -13; tim23-1 inh: 11; SKKanGAS inh: -11; TIM10 inh: -5; tim10-1 inh: -1

How did COc1cccc(Nc2ncccc2C(=O)Nc2ccccc2)c1 do in these assays?
NALP3 yeast inh: 34; PfHsp90 yeast 2: 6; tim23-1 inh: 43; SKKanGAS inh: 5; TIM10 inh: 26; tim10-1 inh: 53*; tim10-1 confirm: 38*

How did CCC(C(=O)OCC(=O)Nc1cc(Cl)cc(Cl)c1)c1ccccc1 (configuration not stated) do in these assays?
NALP3 yeast inh: 9; PfHsp90 yeast 2: 4; tim23-1 inh: 29; SKKanGAS inh: 53*; TIM10 inh: 24; tim10-1 inh: 40*; tim10-1 confirm: 26

What do the screens show for `O=C(c1ccco1)N1N=C(c2cccs2)CC1c1cc([N+](=O)[O-])ccc1O` (configuration not stated)?
NALP3 yeast inh: 15; PfHsp90 yeast 2: -18; tim23-1 inh: 43; SKKanGAS inh: 21; TIM10 inh: 21; tim10-1 inh: 25

Screening results (PubChem)
